HepG2 tox = qHTS for Inhibitors of TGF-b: Cytotox Counterscreen; HepG2 CAGA-GFP viability, ATP luminescence, 18 h; Potency, µM (highest dose often 46.1 µM), without a hit: at the top dose activity change, negative = cytotoxicity, hits mostly cytotoxic; 410,000 compounds, 0.76% hits; note: potency is the fitted concentration of half-maximal effect
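CellTiter-Glo luminescence gave cytotoxicity after 18 hours at 37 degrees C. The cells were HepG2 CAGA-GFP in 1% FBS DMEM, stimulated with 500 pg/mL TGF-beta after compound addition. %Activity was normalised to no-cell wells (complete cell-killing) and DMSO (no toxicity), and curves were fitted and classified.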
TDP1 cell noCPT = qHTS for Inhibitors of human tyrosyl-DNA phosphodiesterase 1 (TDP1): qHTS in cells in absence of CPT; DT40 Tdp1-/- hTDP1 cells, no CPT, ATP luminescence, 48 h; Potency, µM (doses to about 46.2 µM), inactives show at the highest dose activity change, negative = growth inhibition, usual class: inhibitors; 420,000 compounds, 15% hits; AID 686978, 2013; note: potency is the fitted concentration of half-maximal effect; % is set by controls: 0 for no effect and ±100 for the full control effect; nearly all actives have a fitted effect of over 55% in size
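Growth of hTDP1-complemented DT40 Tdp1-knockout cells is measured by ATP luminescence after at least 48 hr compound exposure at 37 °C, with DMSO substituting for the 20 nM CPT used in the parallel screen.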
IL1B secr inh = qHTS for Inhibitors of Inflammasome Signaling: IL-1-beta AlphaLISA Primary Screen; THP-1 LPS/ATP IL-1B secretion, AlphaLISA, 16 h; active compounds read low; activity change, % at 57.5 µM; 360,000 compounds, 4.7% hits; AID 743279, 2014; in the data active = activity change below about -50%; inconclusive = mostly about -30% to -49%; note: % is set by controls: 0 for no effect and ±100 for the full control effect
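Secreted IL-1B measured by AlphaLISA bead assay after 16 h compound exposure of THP-1 cells; compounds (final up to 57.5 uM) added 1 h before LPS (250 ng/mL) and ATP (1.25 mM) stimulation; lower signal means less secretion.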
ASM inhibitor = Inhibitors of Secretory Acid Sphingomyelinase (S-ASM): qHTS | Sphingomyelin phosphodiesterase (Homo sapiens), P17405 | placental ASM, HMU-PC fluorogenic substrate, 60 min | Potency, µM (titrated, usually from 57.5 µM), without a hit: at the top dose activity change, negative = inhibition, most hits filed as inhibitors | 340,000 compounds, 0.006% hits; note: potency is the fitted concentration of half-maximal effect
Target sequence (P17405 47-631 limits assumed): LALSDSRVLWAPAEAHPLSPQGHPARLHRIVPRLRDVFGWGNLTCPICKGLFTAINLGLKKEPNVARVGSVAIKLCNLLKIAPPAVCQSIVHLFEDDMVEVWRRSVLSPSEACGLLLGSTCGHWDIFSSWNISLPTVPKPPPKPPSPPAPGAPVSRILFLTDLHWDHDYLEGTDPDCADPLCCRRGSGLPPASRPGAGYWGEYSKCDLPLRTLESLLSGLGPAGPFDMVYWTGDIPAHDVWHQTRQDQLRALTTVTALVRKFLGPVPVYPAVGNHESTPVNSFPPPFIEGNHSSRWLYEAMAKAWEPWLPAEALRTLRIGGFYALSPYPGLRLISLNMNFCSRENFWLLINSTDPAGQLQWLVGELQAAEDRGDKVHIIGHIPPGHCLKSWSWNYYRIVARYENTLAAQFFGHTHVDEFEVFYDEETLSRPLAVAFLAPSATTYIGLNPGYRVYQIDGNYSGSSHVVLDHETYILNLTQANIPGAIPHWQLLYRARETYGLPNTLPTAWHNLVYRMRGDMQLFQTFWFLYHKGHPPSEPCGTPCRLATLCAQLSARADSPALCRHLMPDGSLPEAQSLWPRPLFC
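Human placenta-derived ASM enzyme was preincubated with compound for 10 minutes at room temperature, then given fluorogenic substrate HMU-PC0 (9 uM final) for 60 minutes at 37 °C; a pH 10 stop preceded fluorescence reading at Ex 386/Em 447 nm.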
TGFb inhibitor = qHTS for Inhibitors of TGF-b | Potency, µM (doses to about 46.1 µM), for the others: at the top dose activity, negative = inhibition, most hits filed as inhibitors | 410,000 compounds, 1.2% hits | HepG2 CAGA-GFP TGF-b/SMAD3 reporter, GFP fluorescence, 18 h; TGF-beta stimulated, 500 pg/mL final; note: potency is the fitted concentration of half-maximal effect; % is set by controls: 0 for no effect and ±100 for the full control effect; nearly all actives have a fitted effect of over 65% in size
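First, reporter cells (HEPG2 CAGA-GFP) rested 2 h at 37 degrees C. Next, compounds were pinned in and TGF-beta added to 500 pg/mL final. After 18 h, GFP was imaged per cell and summed per well.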
TDP1 cell CPT = qHTS for Inhibitors of human tyrosyl-DNA phosphodiesterase 1 (TDP1): qHTS in cells in presence of CPT. chicken DT40 Tdp1-/-;hTDP1 cells + 20 nM CPT, ATP luminescence, 48 h. Potency, µM (top dose mostly 46.2 µM), for inactives: at the highest dose activity change, negative = growth inhibition, usual class: inhibitors. 420,000 compounds, 12% hits; note: potency is the fitted concentration of half-maximal effect; % is set by controls: 0 for no effect and ±100 for the full control effect; nearly all actives have a fitted effect of over 55% in size
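Cell growth measured by CellTiter-Glo luminescence after a minimum 48 h, 37 C compound exposure with 20 nM CPT in Tdp1-knockout DT40 cells stably expressing hTDP1, seeded 400/well; qHTS titration format.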
An asterisk follows results filed as active; ? = inconclusive; nt = no result shown; ! = a repeat was not active. In the library only some 19% were active in any assay of this set; here they are far more common. Unless noted, calls come from the whole dose curve; as a rule, active = well fitted curve in the direction sought with a large enough effect; inconclusive = small, poorly fitted or top-dose-only effect, or another doubt; inactive = no such curve, though single readings can be large; an effect the other way counts as inactive or inconclusive.

SMILES | HepG2 tox | TDP1 cell noCPT | IL1B secr inh | ASM inhibitor | TGFb inhibitor | TDP1 cell CPT
Cc1cccc(C(=O)NNC(=O)c2c(O)c3ccccc3n(C)c2=O)c1 | -22% | 29µM* | -2 | -20% | ? | ?
CNCCNC[C@H](Cc1cccc2ccccc12)NCCc1ccccc1 | -28% | ? | ? | 0% | 2% | ?
CCc1ccc(NC(=O)CN(C(=O)N2CCN(CC)CC2)S(=O)(=O)c2ccc(C)cc2)cc1 | -1% | -3% | -55* | -2% | 0% | 1%
CCCCCCn1c(COc2ccccc2F)nnc1SCC(=O)N1c2ccccc2NC(=O)C1(C)C | -94% | 16µM* | -57* | -12% | ? | 23µM*
CCCCCC1CCC(C(=O)NNC(=S)NCC)CC1 (configuration not stated) | 2% | ? | -20 | 0% | -1% | 23µM*
CNC(=O)c1cc(Nc2nnc(-c3ccc(O)cc3)c3ccccc23)ccc1OC | 3% | ? | -59* | -9% | 6% | 16µM*!
CC1CC(C)CN(C(=O)CSc2nnc3ccccn23)C1 (configuration not stated) | -6% | 4% | -3 | 0% | -9% | -17%
CCN(CC(=O)Nc1ccccc1C(=O)Nc1ccccc1)Cc1nc2ccccc2c(=O)[nH]1 | 1% | -1% | 57 | 1% | -23% | 11%
Oc1ccc(Br)cc1C1C=C(c2ccc3c(c2)OCO3)NC(c2cccc(F)c2)N1 (configuration not stated) | -103% | nt | nt | nt | ? | nt
Cc1cccc(OC(C)C(=O)Nc2ccccc2C(=O)N2CCCCC2)c1 (configuration not stated) | -4% | 13µM* | -10 | 4% | -15% | ?
COc1cccc2c1-c1c(O)cccc1C2=O | -1% | 4% | -20 | -9% | 15% | 3%
CC1CCN(C(=O)Cn2c(-c3cccs3)cc3cc(Cl)ccc32)CC1 | -21% | ? | nt | nt | ? | 16µM*
COc1cc(C(CC(=O)Nc2ccc(F)cc2F)N2Cc3ccccc3C2=O)cc(OC)c1OC (configuration not stated) | -18% | ? | nt | nt | 7% | ?
N#CCCn1c2ccccc2c2nc3ccccc3nc21 | -3% | 9.2µM* | -91* | 23% | 28% | ?
CCOc1cccc(C(=O)Nc2nc3c(s2)CC(C(C)(C)C)CC3)c1 (configuration not stated) | -12% | 21µM* | nt | nt | -1% | 21µM*
COc1ccccc1-c1ccc2ncnc(N3CCNCC3)c2c1 | nt | 14% | nt | nt | nt | ?
COc1cc(N=Nc2cccc(S(N)(=O)=O)c2)c2ccccc2c1N | -29% | 18µM* | ? | ? | 0% | ?
Cc1cccc(CCN2C(N(C)C)=NC[C@@H]2CC(C)C)c1 | -15% | ? | -1 | -1% | -11% | ?
COC(=O)c1ccc(C(C(=O)NCc2ccccc2)N(Cc2cccs2)C(=O)c2cnccn2)cc1 (configuration not stated) | 3% | 16µM* | -1 | -3% | -2% | ?
O=c1c2ccc(Cl)cc2nc(-c2cccc(C(F)(F)F)c2)n1O | -50% | 3.7µM* | 105 | -2% | ? | 4.1µM*
CC(=NNC(=S)Nc1cccc(Cl)c1)c1ccccn1 | -48% | 0.021µM* | -88* | -7% | ? | 0.082µM*
c1ccc(-c2cn3c(n2)-c2ccccc2C3)cc1 | -64% | 15µM* | -7 | 4% | -20% | ?
CC(=O)Nc1nc(C)c(-c2nc3ccc([N+](=O)[O-])cc3[nH]2)s1 | -13% | -29% | 52 | -10% | -17% | -22%
CC1CC(C)CN(c2ccc(NS(=O)(=O)c3ccccc3)cc2C(=O)O)C1 (configuration not stated) | -2% | 16% | 0 | -1% | 0% | 14%
COc1cc(NC(=S)NC(C)=O)ccc1NC(=O)C(C)C | -7% | 10% | -6 | 1% | 0% | 5%
SMILES | HepG2 tox | TDP1 cell noCPT | IL1B secr inh | ASM inhibitor | TGFb inhibitor | TDP1 cell CPT
COc1ccc2[nH]c(C)cc2c1 | -20% | 4% | nt | nt | -9% | 1%
N#C/C(=C\c1cccnc1)C(=O)Nc1ccc(S(N)(=O)=O)cc1 | 1% | 23% | 0 | -1% | -3% | -24%
COc1cc2ccccc2cc1C(=O)N1CC(C)CC(C)C1 (configuration not stated) | 7% | ? | -10 | 1% | -16% | ?
C=C(C)c1cccc(C(C)(C)NC(=O)Nc2cc(C)ccn2)c1 | -17% | ? | -27 | -5% | 11µM* | ?
COc1ccc(-c2cc(C(F)(F)F)nc(-n3cc(Cl)cn3)n2)cc1 | -7% | ? | nt | -3% | 1% | 15µM*
O=c1oc2c(O)c(O)cc3c(=O)oc4c(O)c(O)cc1c4c23 | 2% | -4% | -51* | -27% | 6% | ?
COc1ccccc1C(=O)Oc1ccccc1C(=O)Nc1ccccc1 | -11% | ? | 20 | 2% | -2% | ?
Cc1cc(C)n(-c2nc(NCCN(C)C)c3c4c(sc3n2)COC(C)(C)C4)n1 | -90% | 23µM* | nt | -2% | ? | ?
N#Cc1cccnc1N1CCN(C(=O)COCC(=O)O)CC1 | -14% | -10% | 9 | 18% | -5% | 1%
COC(=O)[C@]1(CC(C)C)N[C@H](c2ccc(-c3ccccc3)cc2)[C@@H]2C(=O)N(C)C(=O)[C@@H]21 | -11% | ? | -19 | -2% | -6% | ?
c1cncc(CNc2nc(-c3ccoc3)nc3ccccc23)c1 | nt | 21µM* | nt | nt | nt | ?

Source: PubChem (National Center for Advancing Translational Sciences (NCATS))
